Data from ChEMBL document CHEMBL1961873, “Compounds: GSK PKIS; Assays: Nanosyn kinase panel” (2012).

Tests used:
[1] = biological target: CDK3/Cyclin E (Homo sapiens) (UniProt P24864+Q00526); conditions: at 1 µM;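 further: each figure is a mean percent inhibition of the CDK3/cyclin E complex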
[2] = biological target: Cyclin-dependent kinase 4 (Homo sapiens) (UniProt P11802); conditions: at 0.1 µM
[3] = biological target: Cyclin-dependent kinase 4 (Homo sapiens) (UniProt P11802); conditions: at 1 µM
[4] = biological target: Cyclin-dependent kinase 5 (Homo sapiens) (UniProt Q00535); conditions: at 0.1 µM
[5] = biological target: Cyclin-dependent kinase 5 (Homo sapiens) (UniProt Q00535); conditions: at 1 µM
[6] = biological target: Cyclin-dependent kinase 6 (Homo sapiens) (UniProt Q00534); conditions: at 0.1 µM
[7] = biological target: Cyclin-dependent kinase 6 (Homo sapiens) (UniProt Q00534); conditions: at 1 µM
[8] = biological target: Dual specificity protein kinase CLK2 (Homo sapiens) (UniProt P49760); conditions: at 0.1 µM
[9] = biological target: Dual specificity protein kinase CLK2 (Homo sapiens) (UniProt P49760); conditions: at 1 µM
[10] = biological target: Dual specificity protein kinase CLK3 (Homo sapiens) (UniProt P49761); conditions: at 0.1 µM
[11] = biological target: Dual specificity protein kinase CLK3 (Homo sapiens) (UniProt P49761); conditions: at 1 µM
[12] = biological target: Dual specificity tyrosine-phosphorylation-regulated kinase 1A (Homo sapiens) (UniProt Q13627); conditions: at 0.1 µM
[13] = biological target: Dual specificity tyrosine-phosphorylation-regulated kinase 1A (Homo sapiens) (UniProt Q13627); conditions: at 1 µM
[14] = biological target: Dual specificity tyrosine-phosphorylation-regulated kinase 1B (Homo sapiens) (UniProt Q9Y463); conditions: at 0.1 µM
[15] = biological target: Dual specificity tyrosine-phosphorylation-regulated kinase 1B (Homo sapiens) (UniProt Q9Y463); conditions: at 1 µM
[16] = biological target: T1, Dual specificity tyrosine-phosphorylation-regulated kinase 2 (Homo sapiens) (UniProt Q92630); conditions: at 0.1 µM
T1 sequence (whole entry): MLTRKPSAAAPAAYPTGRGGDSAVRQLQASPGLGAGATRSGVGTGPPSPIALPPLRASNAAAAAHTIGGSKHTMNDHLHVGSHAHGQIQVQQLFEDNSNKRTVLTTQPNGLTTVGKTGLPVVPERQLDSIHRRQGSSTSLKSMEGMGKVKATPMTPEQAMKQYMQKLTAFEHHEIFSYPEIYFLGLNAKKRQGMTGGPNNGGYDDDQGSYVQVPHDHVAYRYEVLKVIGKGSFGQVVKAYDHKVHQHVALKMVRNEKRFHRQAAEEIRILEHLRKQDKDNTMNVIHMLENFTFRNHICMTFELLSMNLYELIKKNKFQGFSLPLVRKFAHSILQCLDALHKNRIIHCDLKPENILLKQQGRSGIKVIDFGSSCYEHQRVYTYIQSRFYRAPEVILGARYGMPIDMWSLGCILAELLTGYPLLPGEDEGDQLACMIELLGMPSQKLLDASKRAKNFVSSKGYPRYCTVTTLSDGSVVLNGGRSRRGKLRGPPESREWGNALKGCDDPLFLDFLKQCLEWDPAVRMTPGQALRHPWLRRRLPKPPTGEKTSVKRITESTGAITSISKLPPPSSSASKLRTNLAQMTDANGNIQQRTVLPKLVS

[17] = biological target: T1, Dual specificity tyrosine-phosphorylation-regulated kinase 2 (Homo sapiens); conditions: at 1 µM
[18] = biological target: Glycogen synthase kinase-3 alpha (Homo sapiens) (UniProt P49840); conditions: at 0.1 µM
[19] = biological target: Glycogen synthase kinase-3 alpha (Homo sapiens) (UniProt P49840); conditions: at 1 µM
[20] = biological target: Glycogen synthase kinase-3 beta (Homo sapiens) (UniProt P49841); conditions: at 0.1 µM;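 further: values are mean percent inhibition of GSK3B activity, from the GSK Published Kinase Inhibitor Set (PKIS) screening dataset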
Chain of Glycogen synthase kinase-3 beta (Homo sapiens) (P49841 whole entry, looked up): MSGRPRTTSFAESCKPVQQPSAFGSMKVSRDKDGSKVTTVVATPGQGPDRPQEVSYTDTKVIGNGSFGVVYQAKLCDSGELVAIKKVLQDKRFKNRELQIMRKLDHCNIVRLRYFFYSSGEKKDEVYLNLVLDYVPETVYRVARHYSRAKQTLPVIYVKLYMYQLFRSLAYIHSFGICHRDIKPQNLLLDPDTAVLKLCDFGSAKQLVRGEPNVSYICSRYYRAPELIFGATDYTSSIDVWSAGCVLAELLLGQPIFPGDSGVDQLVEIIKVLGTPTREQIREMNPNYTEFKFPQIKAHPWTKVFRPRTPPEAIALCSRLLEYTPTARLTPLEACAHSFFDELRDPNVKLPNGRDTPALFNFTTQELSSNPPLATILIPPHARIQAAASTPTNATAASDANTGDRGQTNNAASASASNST

Chain of Dual specificity tyrosine-phosphorylation-regulated kinase 1B (Homo sapiens) (Q9Y463 whole entry, looked up): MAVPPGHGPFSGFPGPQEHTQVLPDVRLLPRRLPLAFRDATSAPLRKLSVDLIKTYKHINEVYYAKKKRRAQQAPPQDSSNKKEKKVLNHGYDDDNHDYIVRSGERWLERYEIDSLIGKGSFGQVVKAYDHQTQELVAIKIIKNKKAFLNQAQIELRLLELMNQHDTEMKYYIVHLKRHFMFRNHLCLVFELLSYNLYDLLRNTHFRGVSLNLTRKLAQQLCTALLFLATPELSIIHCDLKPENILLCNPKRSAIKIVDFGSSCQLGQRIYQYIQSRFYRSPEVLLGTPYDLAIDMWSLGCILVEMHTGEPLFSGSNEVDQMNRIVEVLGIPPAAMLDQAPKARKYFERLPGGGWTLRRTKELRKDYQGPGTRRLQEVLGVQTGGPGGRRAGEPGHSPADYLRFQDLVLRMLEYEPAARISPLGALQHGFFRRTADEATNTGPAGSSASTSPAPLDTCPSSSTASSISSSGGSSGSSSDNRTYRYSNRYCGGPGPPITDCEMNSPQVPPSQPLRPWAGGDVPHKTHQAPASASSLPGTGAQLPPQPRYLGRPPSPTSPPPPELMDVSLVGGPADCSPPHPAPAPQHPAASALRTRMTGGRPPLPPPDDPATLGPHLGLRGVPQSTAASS
Chain of Glycogen synthase kinase-3 alpha (Homo sapiens) (P49840 2-483 limits assumed): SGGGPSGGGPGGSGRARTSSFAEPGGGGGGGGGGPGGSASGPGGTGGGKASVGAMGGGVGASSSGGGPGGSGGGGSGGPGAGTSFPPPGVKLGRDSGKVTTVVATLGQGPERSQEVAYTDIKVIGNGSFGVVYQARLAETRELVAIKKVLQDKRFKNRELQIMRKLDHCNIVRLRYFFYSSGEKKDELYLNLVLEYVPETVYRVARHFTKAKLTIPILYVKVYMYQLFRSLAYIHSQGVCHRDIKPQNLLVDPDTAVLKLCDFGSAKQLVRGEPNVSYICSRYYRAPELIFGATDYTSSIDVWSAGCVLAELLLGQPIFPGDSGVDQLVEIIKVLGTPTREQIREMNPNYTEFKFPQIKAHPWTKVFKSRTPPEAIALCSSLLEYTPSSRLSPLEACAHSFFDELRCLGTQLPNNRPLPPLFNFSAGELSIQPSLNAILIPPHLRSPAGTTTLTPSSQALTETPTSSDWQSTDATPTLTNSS
Chain of Cyclin-dependent kinase 4 (Homo sapiens) (P11802 whole entry): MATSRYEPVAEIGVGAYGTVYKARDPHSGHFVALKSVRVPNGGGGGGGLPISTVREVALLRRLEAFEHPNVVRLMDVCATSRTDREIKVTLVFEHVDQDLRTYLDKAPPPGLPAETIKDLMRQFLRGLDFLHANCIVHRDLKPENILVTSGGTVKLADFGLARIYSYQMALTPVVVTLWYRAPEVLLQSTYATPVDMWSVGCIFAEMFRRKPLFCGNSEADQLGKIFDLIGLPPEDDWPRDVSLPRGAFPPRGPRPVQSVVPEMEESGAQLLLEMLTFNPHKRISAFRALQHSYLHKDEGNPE
Chain of Cyclin-dependent kinase 6 (Homo sapiens) (Q00534 whole entry): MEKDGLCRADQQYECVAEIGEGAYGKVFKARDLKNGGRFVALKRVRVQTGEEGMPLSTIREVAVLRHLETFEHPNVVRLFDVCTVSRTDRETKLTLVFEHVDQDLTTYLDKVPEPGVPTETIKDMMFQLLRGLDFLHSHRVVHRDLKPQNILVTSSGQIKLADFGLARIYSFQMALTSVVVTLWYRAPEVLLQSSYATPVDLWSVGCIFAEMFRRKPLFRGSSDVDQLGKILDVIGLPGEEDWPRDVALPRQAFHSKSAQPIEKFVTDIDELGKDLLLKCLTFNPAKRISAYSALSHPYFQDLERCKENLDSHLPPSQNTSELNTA
Chain of Cyclin-dependent kinase 5 (Homo sapiens) (Q00535 whole entry, looked up): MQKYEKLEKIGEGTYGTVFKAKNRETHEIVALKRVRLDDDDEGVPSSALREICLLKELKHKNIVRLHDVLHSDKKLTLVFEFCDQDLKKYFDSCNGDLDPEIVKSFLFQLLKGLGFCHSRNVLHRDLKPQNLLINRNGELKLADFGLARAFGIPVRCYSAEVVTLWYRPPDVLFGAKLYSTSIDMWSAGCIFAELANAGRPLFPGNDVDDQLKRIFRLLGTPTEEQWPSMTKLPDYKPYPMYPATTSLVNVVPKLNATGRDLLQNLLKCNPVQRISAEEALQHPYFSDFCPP
Chain of Dual specificity protein kinase CLK2 (Homo sapiens) (P49760 whole entry, looked up): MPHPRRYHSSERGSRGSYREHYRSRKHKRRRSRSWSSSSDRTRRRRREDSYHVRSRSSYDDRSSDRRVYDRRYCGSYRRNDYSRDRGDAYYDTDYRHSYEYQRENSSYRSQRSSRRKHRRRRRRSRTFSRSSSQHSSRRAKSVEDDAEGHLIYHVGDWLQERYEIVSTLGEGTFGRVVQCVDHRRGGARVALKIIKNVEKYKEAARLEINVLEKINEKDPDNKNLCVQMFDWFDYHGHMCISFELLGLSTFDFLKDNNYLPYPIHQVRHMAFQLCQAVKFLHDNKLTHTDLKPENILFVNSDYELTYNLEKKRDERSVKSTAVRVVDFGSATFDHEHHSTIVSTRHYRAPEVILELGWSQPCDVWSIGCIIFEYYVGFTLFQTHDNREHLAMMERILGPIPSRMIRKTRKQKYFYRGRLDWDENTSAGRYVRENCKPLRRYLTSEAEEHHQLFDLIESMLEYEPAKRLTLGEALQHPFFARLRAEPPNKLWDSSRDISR
Chain of Dual specificity protein kinase CLK3 (Homo sapiens) (P49761 whole entry, looked up): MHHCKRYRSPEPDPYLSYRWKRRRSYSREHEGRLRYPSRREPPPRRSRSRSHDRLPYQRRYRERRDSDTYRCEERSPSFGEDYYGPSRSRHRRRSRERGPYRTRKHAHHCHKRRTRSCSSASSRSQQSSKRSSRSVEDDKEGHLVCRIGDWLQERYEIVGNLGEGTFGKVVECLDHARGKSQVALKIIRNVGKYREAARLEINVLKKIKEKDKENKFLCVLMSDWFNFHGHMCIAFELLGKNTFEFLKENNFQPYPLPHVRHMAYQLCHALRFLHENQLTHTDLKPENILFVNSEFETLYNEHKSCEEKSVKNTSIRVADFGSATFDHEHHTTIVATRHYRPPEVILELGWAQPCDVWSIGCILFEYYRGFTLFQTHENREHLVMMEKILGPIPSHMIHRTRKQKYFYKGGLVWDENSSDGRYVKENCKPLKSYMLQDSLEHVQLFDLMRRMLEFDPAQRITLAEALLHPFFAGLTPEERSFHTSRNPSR
Chain of CDK3/Cyclin E (Homo sapiens) (P24864 whole entry, looked up): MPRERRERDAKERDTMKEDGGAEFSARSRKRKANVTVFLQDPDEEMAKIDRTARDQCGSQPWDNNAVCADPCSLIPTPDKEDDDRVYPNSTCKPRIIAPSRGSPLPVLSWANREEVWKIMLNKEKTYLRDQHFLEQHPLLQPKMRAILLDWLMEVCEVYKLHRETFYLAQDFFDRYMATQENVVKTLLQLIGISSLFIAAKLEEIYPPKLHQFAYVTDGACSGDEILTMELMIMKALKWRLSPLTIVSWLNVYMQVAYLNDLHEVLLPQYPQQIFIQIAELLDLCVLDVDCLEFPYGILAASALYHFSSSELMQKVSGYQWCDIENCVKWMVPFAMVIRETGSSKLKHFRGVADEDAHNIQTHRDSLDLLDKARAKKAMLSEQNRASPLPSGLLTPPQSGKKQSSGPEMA
Chain of CDK3/Cyclin E (Homo sapiens) (Q00526 whole entry, looked up): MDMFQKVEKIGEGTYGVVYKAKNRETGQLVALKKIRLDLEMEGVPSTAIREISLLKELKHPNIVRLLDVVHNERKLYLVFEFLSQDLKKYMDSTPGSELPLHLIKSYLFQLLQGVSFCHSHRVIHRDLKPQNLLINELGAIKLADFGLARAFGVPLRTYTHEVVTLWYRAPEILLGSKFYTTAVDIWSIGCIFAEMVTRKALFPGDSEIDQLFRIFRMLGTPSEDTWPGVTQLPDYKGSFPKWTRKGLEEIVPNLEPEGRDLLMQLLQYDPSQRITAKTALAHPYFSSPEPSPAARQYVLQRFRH

| SMILES | inhibition [1] [%] | inhibition [2] [%] | inhibition [3] [%] | inhibition [4] [%] | inhibition [5] [%] | inhibition [6] [%] | inhibition [7] [%] | inhibition [8] [%] | inhibition [9] [%] | inhibition [10] [%] | inhibition [11] [%] | inhibition [12] [%] | inhibition [13] [%] | inhibition [14] [%] | inhibition [15] [%] | inhibition [16] [%] | inhibition [17] [%] | inhibition [18] [%] | inhibition [19] [%] | inhibition [20] [%] |
| --- | --- | --- | --- | --- | --- | --- | --- | --- | --- | --- | --- | --- | --- | --- | --- | --- | --- | --- | --- | --- |
| NC(=O)c1ccc(-c2nc(-c3ccccn3)c(-c3ccc4c(c3)OCO4)[nH]2)cc1 | -1.06 | 1.33 | 1.94 | 0.55 | 0.87 | 1 | -1.82 | 1.23 | 1.07 | -1.49 | 1.76 | 1.47 | 3.08 | -0.77 | 0.83 | 1.43 | 1.31 | 2.47 | 3.92 | 1.88 |
| COc1cc2ncn(-c3cc(O[C@@H](C)c4ccccc4Cl)c(C(N)=O)s3)c2cc1OC | -0.13 | 2.39 | 4.14 | 0.19 | 2.21 | -0.46 | 1.56 | 0.33 | 0.86 | 0.71 | 2.08 | 4.47 | 8.19 | -0.84 | 5.29 | 2.62 | 3.36 | 3.02 | 6.38 | 2.25 |
| COc1ccc(-c2nn3ncccc3c2-c2ccnc(Nc3ccc(Cl)c(C(F)(F)F)c3)n2)cc1 | -0.57 | 1.13 | 2.09 | 0.45 | 0.19 | 0.68 | 1.73 | 0.95 | 1.59 | 1.77 | 0.49 | -0.17 | 2.05 | -1.42 | 0.89 | 1.06 | 1.84 | 2.46 | 3.98 | 1.3 |
| O=C1NC(=O)C(c2cccc(Cl)c2)=C1Nc1ccc(O)c(Cl)c1 | 6.94 | 2.23 | 13.9 | 1.36 | 7.25 | -3.15 | 12.6 | 4.59 | 26.1 | -0.5 | 5.01 | 2.08 | 17.3 | 1.51 | 8.29 | 1 | 0.69 | – | – | – |
| CS(=O)(=O)CCNCc1nc(-c2ccc3ncnc(Nc4ccc(F)c(Cl)c4)c3c2)cs1 | -2.13 | 0.51 | 0.73 | 0.12 | 0.38 | 6.34 | -1.47 | 0.29 | 2.89 | -0.05 | 0.43 | 0.63 | 1.24 | 0.27 | 1.63 | 0.37 | 2.12 | 1.3 | 3.03 | 1.2 |
| COc1cc2ncn(-c3cc(OCc4ccccc4Cl)c(C(N)=O)s3)c2cc1OC | -0.63 | 2.27 | 5.4 | 1.51 | 4.46 | -4.1 | 0.43 | 1.87 | 3.23 | 1.33 | 4.39 | 0.59 | 4.21 | 1.28 | 0.48 | 0.19 | 2.53 | 2.18 | 9.18 | 1.21 |
| COc1cc2ncn(-c3cc(O[C@H](C)c4ccccc4Cl)c(C(N)=O)s3)c2cc1OC | 5.51 | 2.41 | 3.26 | 0.86 | 1.47 | -0.21 | -0.74 | 3.38 | 5.22 | 2.12 | 7.93 | -0.27 | 3.73 | -0.01 | 0.14 | 2.5 | 5.55 | 5.34 | 19.8 | 5.07 |
| CS(=O)(=O)CCN(CC#N)Cc1ccc(-c2ccc3ncnc(Nc4ccc(OCc5cccc(F)c5)c(Cl)c4)c3c2)o1 | -2.66 | -2.96 | -1.43 | -3.58 | -2.47 | -5.97 | -4.69 | 1.05 | 0.64 | -3.63 | -4.13 | -2.78 | -0.17 | -4.49 | -3.08 | 0.54 | 0.76 | -1.48 | 0.08 | -2.26 |
| CCn1c(-c2nonc2N)nc2cncc(C(=O)N3CC[C@H](N)C3)c21 | -2.13 | 2.98 | 2.35 | 0.46 | 0.69 | -1.51 | 4.8 | 5.07 | 21.6 | 1.31 | 1.82 | 12.7 | 49.4 | 7.9 | 44.4 | 15 | 59.5 | 3.29 | 19.3 | 2.36 |
| CCn1c(-c2nonc2N)nc2c(C#CC(C)(C)O)nc(OC[C@@H](N)c3ccccc3)cc21 | 0.99 | -0.22 | 0.8 | 0.35 | 0.49 | -0.27 | -0.99 | 0.81 | 2.4 | -0.31 | 0.8 | -0.38 | 5.33 | 1.06 | 4.19 | -1.52 | -0.54 | 37.4 | 78.5 | 32.1 |
| CC1=C(C(=O)Nc2ccc3[nH]ncc3c2)C(c2ccc(F)cc2)NC(=O)N1 (stereo unspecified) | -0.84 | 1.79 | 4.05 | 0.41 | 3.23 | -2.46 | 4.38 | -0.24 | 0.68 | 3.34 | 1.47 | 1.78 | 1.58 | -0.22 | 3.29 | 0.94 | 2.08 | -0.66 | -0.33 | -0.1 |
| NC(=O)c1cccc(Nc2nccc(Nc3cccc4[nH]ncc34)n2)c1 | 23.7 | -0.82 | 5.05 | 1.84 | 14.1 | 0.2 | 0.3 | 1.19 | 27.8 | 0.15 | 8.54 | 3.35 | 22.1 | 5.54 | 28.3 | -1.74 | 7.45 | 8.87 | 42.1 | 8.67 |
| O=C1NC(=O)C(N2CCc3ccccc32)=C1c1ccc(Cl)cc1 | 0.23 | 3.68 | 5.74 | 2.06 | 2.74 | -3.76 | 5.39 | -0.03 | 0.46 | 2.68 | 2.44 | 3.12 | 4.67 | 0.13 | 1.08 | 3.3 | 3.36 | 3.79 | 14 | – |
